From article PMC12864922, “TDP-43 directly inhibits mRNA accumulation in neurites through modulation of mRNA stability”
In all, about 9,900 sequences were measured (“r (bound/input frequency ratio)”: median about 0.7, highest 2% from about 6.5 on). Only a selection was taken, and the highest values are over-represented in it overall.

B1: ENSMUSG00000042529.155|Kcnj12|40:44 (ssRNA)
RNA: GGGAGUUCUACAGUCCGACGAUCGCUUCGAUAUCCGCAUGCUAAGAGUGGGUGCUUCUUAGAAAAGGACACUCAGGAAAUUACAUACGGGUCUGGGUCCCACAUCCCCAGGAAGUGGGUCAGCCCCACGUCCCCCGCUGGACUCACAGCUUGAGUUGUGCCUUAGAGACUCUGGUUGUCUGGCUUCCGUCAUUUCUGGUUUUCUCAGACUUGUUUAAUCUUUCCCUACUGCCCUAAGUCCACUCAUGAAGCUCCCCAGGCCCUUCUGAGAUUGCAGAGGCUGCUUGCUCAUAGCCAUGACCCUCUCUUGCGGUCGCACUAGUGUGGAAUUCUCGGGUGUCAAGG
B2: ENSMUSG00000031028.502|Tub (ssRNA)
RNA: GGGAGUUCUACAGUCCGACGAUCGCUUCGAUAUCCGCAUGCUACAAGUAAGGUGUGUGCCUCUGGGAAGACAGGAGUCGGAAGCCAAGGUGUGUGGCAACAGUCUGGAAGAGAGCUUUUGGUAAUCAUACCGUCUUCAGUGACAAGGCAACAAUGCUGUAAAGUGGGUUUGUUUGGUUUUGUUUUUUCUUUCUCUUUUAUGGAAAUGGCAGGUCUAUUUGCCUCAAACGUUAUGUAGAAGUAGUUCUAAGUUUAACAAGCAAUAGAGAUGACUGCUUAGCUAGGAUCUGCAGGGAGCUCUGCUCUCUUGCGGUCGCACUAGUGUGGAAUUCUCGGGUGUCAAGG
B3: ENSMUSG00000042529.125|Kcnj12|220:224 (ssRNA)
RNA: GGGAGUUCUACAGUCCGACGAUCGCUUCGAUAUCCGCAUGCUAGUGGGGCCCACUAGGGUGAAUCUGGCUUGCUCUUCUGUUUGAUGUUGUUGUACCUCAGCUGCCUCAGGGCUGGGUUUAGACACCCCUUCCCCCACCCCCACUCCGUACUCCCUGUUGUGCUUCCCUUCCUAUUUAGUCCCAGGUCUCCACCCCUUGCAGCGAGGGGGCAUAGGAAACACCAGAGUGGGUGCUUCUUAGAAAAGGACACUCAGGAAAUUACAUACGGGUCUGGGUCCCACAUCCCCAGGAAGUGGGUCAGCCUCUUGCGGUCGCACUAGUGUGGAAUUCUCGGGUGUCAAGG
B4: ENSMUSG00000031028.204|Tub|197:201;203:208 (ssRNA)
RNA: GGGAGUUCUACAGUCCGACGAUCGCUUCGAUAUCCGCAUGCUACUCUUCCCAGUUCCAGAGAUGAAACCCCUCCGAGUUAAUGUAUAAGGUUGGAAACCUUUCAGUAGGGAAUCAGGCAGUUCCCUGUUGAAAGUUGUCUGAGUUUUUGCACACCAUUCUGAUCUGAUGUGGCCUGUGCCUGGCUCCUCUAUGAGGACUUCGAGCUGUGCACAGACCUUAGCAGGACCACUGCACACUUACACACACACACACAGGCAGCCCAAGGGUUCUGGGGCUGGGCUUGGACACGCCCUCCAUUGGGACUCUUGCGGUCGCACUAGUGUGGAAUUCUCGGGUGUCAAGG
B5: ENSMUSG00000032194.8|Kank2 (ssRNA)
RNA: GGGAGUUCUACAGUCCGACGAUCGCUUCGAUAUCCGCAUGCUAGCCGAGGAGUGAAUACAGGGAGGAGCCAGUGAGUCCCCCAGGACCCACCAGCCACAAGCCACGCAUCAAACCGUCCCUCCUCCAUCCCUCUGUCCCAUUCUGCCUCGGCAUUCCUCAGCCCCUGAACUUCCCUGAGGGAGCCCUGACAUCUACCAGGCUCAAGCUCCUGGAAGCCUUUCCCAGCACCCUGGGUUCAAAGCCAGAAAGCCAAGCUACAUUCUCCUCCCAGUUGGCACCAGUUGACAACGCCUUGGGUGUGGCUCUUGCGGUCGCACUAGUGUGGAAUUCUCGGGUGUCAAGG
B6: ENSMUSG00000031028.492|Tub|69:75;106:112 (ssRNA)
RNA: GGGAGUUCUACAGUCCGACGAUCGCUUCGAUAUCCGCAUGCUAUUUAAAUGAACAUGGGGUGGUGAUGGUGCCUUAACAAUCUUGACACUAAGGUGAAGCAAGCAAGUAAGCACACACCCUCUGGGAAGACAGGAGUCGGAAGCCAAGCACACACGCAACAGUCUGGAAGAGAGCUUUUGGUAAUCAUACCGUCUUCAGUGACAAGGCAACAAUGCUGUAAAGUGGGUUUGUUUGGUUUUGUUUUUUCUUUCUCUUUUAUGGAAAUGGCAGGUCUAUUUGCCUCAAACGUUAUGUAGAAGUAGCUCUUGCGGUCGCACUAGUGUGGAAUUCUCGGGUGUCAAGG
B7: ENSMUSG00000061578.750|Ksr2 (ssRNA)
RNA: GGGAGUUCUACAGUCCGACGAUCGCUUCGAUAUCCGCAUGCUACAAGUUUGAGUCUCCAUAUGGGCCCUUCCUGUCCUCAUGCCCUGCCUGUCUUCAUUCCACCCAUCCACCCUCCUAAGGAUUGGUCUUGUUCCGAGAGUGAUCCUGGUAACGCCAAGCCUCCCUCUGCCCCUGUGUUGGCUUCUGUGACGGACUACCACACACCAAGAGGUUUUUCACAGUGAAGAUGUAUGCUCUCACCAUCCUACAGAUGCAAAGACCAAACACAAAGUGUCUGCAUGACCUUCCCCCUCUGGAAUUUGCUCUUGCGGUCGCACUAGUGUGGAAUUCUCGGGUGUCAAGG
B8: ENSMUSG00000028439.173|Fam219a (ssRNA)
RNA: GGGAGUUCUACAGUCCGACGAUCGCUUCGAUAUCCGCAUGCUAAUGGUAUGGUAUGGUAUGGUAUGGUAUGCACAUGUGUGUGCAUGUGUGUGUGCCUGUGUGUGUGCGUGUGCGUGUGUGUAUGUGUGUGCGUGUGUGUGUGUGUGUGUUGUACCCGAGUGUGUGUUGAGCCUAUCUGUCCAGGGAACCAGAUUGGUGUCCGAGAUGAGGAAAUGGCUGUGGCCUGGGAAAUCAGUGAGAGGCCGCUUGGGAAUGAGAAUGCAGUGGACUGAAAGCACAGCCUGGCCAUCUGGAACCUGGGUCUCUUGCGGUCGCACUAGUGUGGAAUUCUCGGGUGUCAAGG
B9: ENSMUSG00000028439.170|Fam219a (ssRNA)
RNA: GGGAGUUCUACAGUCCGACGAUCGCUUCGAUAUCCGCAUGCUAUGUAUGAUAUGGUAUGGUAUGGUAUGGUAUGGUAUGGUAUGGUAUGCACAUGUGUGUGCAUGUGUGUGUGCCUGUGUGUGUGCGUGUGCGUGUGUGUAUGUGUGUGCGUGUGUGUGUGUGUGUGUUGUACCCGAGUGUGUGUUGAGCCUAUCUGUCCAGGGAACCAGAUUGGUGUCCGAGAUGAGGAAAUGGCUGUGGCCUGGGAAAUCAGUGAGAGGCCGCUUGGGAAUGAGAAUGCAGUGGACUGAAAGCACAGCCUGCUCUUGCGGUCGCACUAGUGUGGAAUUCUCGGGUGUCAAGG
B10: ENSMUSG00000028439.175|Fam219a (ssRNA)
RNA: GGGAGUUCUACAGUCCGACGAUCGCUUCGAUAUCCGCAUGCUAGGUAUGGUAUGGUAUGCACAUGUGUGUGCAUGUGUGUGUGCCUGUGUGUGUGCGUGUGCGUGUGUGUAUGUGUGUGCGUGUGUGUGUGUGUGUGUUGUACCCGAGUGUGUGUUGAGCCUAUCUGUCCAGGGAACCAGAUUGGUGUCCGAGAUGAGGAAAUGGCUGUGGCCUGGGAAAUCAGUGAGAGGCCGCUUGGGAAUGAGAAUGCAGUGGACUGAAAGCACAGCCUGGCCAUCUGGAACCUGGGUUCUGGUCCCAGCCUCUUGCGGUCGCACUAGUGUGGAAUUCUCGGGUGUCAAGG
B11: ENSMUSG00000028439.174|Fam219a|3:22;27:34;37:46;49:58;60:64;66:82;84:101;111:118 (ssRNA)
RNA: GGGAGUUCUACAGUCCGACGAUCGCUUCGAUAUCCGCAUGCUAUGCAUACCAUACCAUACCAUACCACAACACACACCAACACACACACCCACACACACACCCACACCCACACACAUACACACACCCACACACACACACACACAUGUACCCGACACACACAUGAGCCUAUCUGUCCAGGGAACCAGAUUGGUGUCCGAGAUGAGGAAAUGGCUGUGGCCUGGGAAAUCAGUGAGAGGCCGCUUGGGAAUGAGAAUGCAGUGGACUGAAAGCACAGCCUGGCCAUCUGGAACCUGGGUUCUGGUCUCUUGCGGUCGCACUAGUGUGGAAUUCUCGGGUGUCAAGG
B12: ENSMUSG00000028439.176|Fam219a (ssRNA)
RNA: GGGAGUUCUACAGUCCGACGAUCGCUUCGAUAUCCGCAUGCUAGUAUGGUAUGCACAUGUGUGUGCAUGUGUGUGUGCCUGUGUGUGUGCGUGUGCGUGUGUGUAUGUGUGUGCGUGUGUGUGUGUGUGUGUUGUACCCGAGUGUGUGUUGAGCCUAUCUGUCCAGGGAACCAGAUUGGUGUCCGAGAUGAGGAAAUGGCUGUGGCCUGGGAAAUCAGUGAGAGGCCGCUUGGGAAUGAGAAUGCAGUGGACUGAAAGCACAGCCUGGCCAUCUGGAACCUGGGUUCUGGUCCCAGCCUCGGCCUCUUGCGGUCGCACUAGUGUGGAAUUCUCGGGUGUCAAGG
B13: ENSMUSG00000028439.171|Fam219a (ssRNA)
RNA: GGGAGUUCUACAGUCCGACGAUCGCUUCGAUAUCCGCAUGCUAAUAUGGUAUGGUAUGGUAUGGUAUGGUAUGGUAUGGUAUGCACAUGUGUGUGCAUGUGUGUGUGCCUGUGUGUGUGCGUGUGCGUGUGUGUAUGUGUGUGCGUGUGUGUGUGUGUGUGUUGUACCCGAGUGUGUGUUGAGCCUAUCUGUCCAGGGAACCAGAUUGGUGUCCGAGAUGAGGAAAUGGCUGUGGCCUGGGAAAUCAGUGAGAGGCCGCUUGGGAAUGAGAAUGCAGUGGACUGAAAGCACAGCCUGGCCAUCCUCUUGCGGUCGCACUAGUGUGGAAUUCUCGGGUGUCAAGG
B14: ENSMUSG00000028439.174|Fam219a (ssRNA)
RNA: GGGAGUUCUACAGUCCGACGAUCGCUUCGAUAUCCGCAUGCUAUGGUAUGGUAUGGUAUGGUAUGCACAUGUGUGUGCAUGUGUGUGUGCCUGUGUGUGUGCGUGUGCGUGUGUGUAUGUGUGUGCGUGUGUGUGUGUGUGUGUUGUACCCGAGUGUGUGUUGAGCCUAUCUGUCCAGGGAACCAGAUUGGUGUCCGAGAUGAGGAAAUGGCUGUGGCCUGGGAAAUCAGUGAGAGGCCGCUUGGGAAUGAGAAUGCAGUGGACUGAAAGCACAGCCUGGCCAUCUGGAACCUGGGUUCUGGUCUCUUGCGGUCGCACUAGUGUGGAAUUCUCGGGUGUCAAGG
B15: ENSMUSG00000028439.172|Fam219a (ssRNA)
RNA: GGGAGUUCUACAGUCCGACGAUCGCUUCGAUAUCCGCAUGCUAUAUGGUAUGGUAUGGUAUGGUAUGGUAUGGUAUGCACAUGUGUGUGCAUGUGUGUGUGCCUGUGUGUGUGCGUGUGCGUGUGUGUAUGUGUGUGCGUGUGUGUGUGUGUGUGUUGUACCCGAGUGUGUGUUGAGCCUAUCUGUCCAGGGAACCAGAUUGGUGUCCGAGAUGAGGAAAUGGCUGUGGCCUGGGAAAUCAGUGAGAGGCCGCUUGGGAAUGAGAAUGCAGUGGACUGAAAGCACAGCCUGGCCAUCUGGAACCUCUUGCGGUCGCACUAGUGUGGAAUUCUCGGGUGUCAAGG

Target: TDP-43 (Homo sapiens, UniProt Q13148 1-414)
Sequence (Q13148 whole entry): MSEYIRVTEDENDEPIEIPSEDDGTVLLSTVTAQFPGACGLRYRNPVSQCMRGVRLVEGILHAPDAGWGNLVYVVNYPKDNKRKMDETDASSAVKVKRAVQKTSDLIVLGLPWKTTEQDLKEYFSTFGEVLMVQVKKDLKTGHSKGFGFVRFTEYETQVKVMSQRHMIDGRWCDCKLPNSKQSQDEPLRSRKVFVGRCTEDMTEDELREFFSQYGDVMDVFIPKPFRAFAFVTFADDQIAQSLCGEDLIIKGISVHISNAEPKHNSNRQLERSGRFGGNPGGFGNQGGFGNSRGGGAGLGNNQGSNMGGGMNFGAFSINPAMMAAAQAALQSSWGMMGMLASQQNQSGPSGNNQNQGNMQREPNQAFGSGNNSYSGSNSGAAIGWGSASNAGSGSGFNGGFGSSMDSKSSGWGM
Experiment: RNA Bind-n-Seq with designed 260-mer pool; 25 mM Tris-HCl, 150 mM KCl, 3 mM MgCl2, BSA (printed 500 mg/mL), 20 units/mL SUPERase IN; pH not stated; 500 nM RNA pool, 1 h, 4 C; TDP-43 5, 50, 500 nM; high values mean tight binding
Details: protein: recombinant; tags: SBP (GST cleaved off with PreScission; pGEX-GST-SBP)
Procedure, shortened: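 The incubation lasted 1 h at 4 °C and used 500 nM of an in vitro-transcribed 260-nt 3′ UTR oligo pool with recombinant SBP-tagged TDP-43 at 5, 50 or 500 nM immobilized on streptavidin beads. It took place in 25 mM Tris-HCl, 150 mM KCl, 3 mM MgCl2, BSA and SUPERase IN. Bound RNA was washed, eluted with biotin, converted to cDNA, PCR-amplified and sequenced to give R, each oligo's normalized abundance in the bound sample divided by that in input. Two independent protein batches provided the duplicates.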

Which binding signal does the source give for B1 here?
Its binding signal is 0.524 R (bound/input frequency ratio).

How did the binding signal turn out when B2 was run?
Its binding signal is 0.806 R (bound/input frequency ratio).

B3 was tested. Which binding signal did it give?
Its binding signal is 0.802 R (bound/input frequency ratio).

B4 was tested. Which binding signal did it give?
Its binding signal is 1.16 R (bound/input frequency ratio).

For B5, which binding signal is on record?
The binding signal was 1.4 R (bound/input frequency ratio).

How did the binding signal turn out when B6 was run?
Its binding signal is 0.828 R (bound/input frequency ratio).

B7 was tested. Which binding signal did it give?
Its binding signal is 0.725 R (bound/input frequency ratio).

How did the binding signal turn out when B8 was run?
Its binding signal is 6.03 R (bound/input frequency ratio).

B9 was tested. Which binding signal did it give?
Its binding signal is 6.06 R (bound/input frequency ratio).

How did the binding signal turn out when B10 was run?
Its binding signal is 7.42 R (bound/input frequency ratio).

How did the binding signal turn out when B11 was run?
Its binding signal is 1.59 R (bound/input frequency ratio).

For B12, which binding signal is on record?
The binding signal was 5.69 R (bound/input frequency ratio).

B13 was tested. Which binding signal did it give?
Its binding signal is 8.2 R (bound/input frequency ratio).

Which binding signal does the source give for B14 here?
Its binding signal is 7.57 R (bound/input frequency ratio).

With B15 as the binder, how does the binding signal read?
Its binding signal is 6.41 R (bound/input frequency ratio).
